Drawing on PubChem BioAssay (NCI), this text covers growth for 8 molecules.

Among the test systems are NCI-H23 lung; NCI-H322M lung; HOP-62 NSCLC; NCI-H460 lung; HOP-92 NSCLC; NCI-H522 lung; A549/ATCC NSCLC; 786-0 renal; COLO 205 colon; DU-145 prostate; MALME-3M melanoma; MDA-MB-231 breast; SF-268 CNS; SF-295 CNS; SF-539 CNS; UACC-257 melanoma; M14 melanoma; HCT-15 colon; K-562 leukemia; RXF 393 renal.
What all share (test): NCI-60 one-dose screen, 48 h (100 = growth as untreated, 0 = no growth, -100 = all killed)
Conditions in all cases: 10 µM unless noted

SMILES strings stand for the structures. About 83,000 compounds went through this panel and 20% of them were active in at least one assay; those are over-represented in the sample as a whole.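 Step 1: grow cells in 96-well plates. Step 2: add test compound at a single concentration. Step 3: incubate 48 h. Step 4: record percent growth.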 A number with no mark means an inactive call. Active and inactive are the calls of the source. The calls were made as follows: active = growth percent below 10; inactive = the rest.

Regarding `COc1cc(C2C(C#N)=C(N)OC3=C2C(=O)c2ccccc2C3=O)cc(OC)c1O` (stereo not drawn), the growth in the assay on NCI-H23 lung is 32.5%; in the assay on NCI-H322M lung it was 47.7%; in the assay with HOP-62 NSCLC, 34.2%; in the assay on NCI-H460 lung, 12.7%; in the assay with HOP-92 NSCLC it was 43.7%; in the assay with NCI-H522 lung, -10.1% (active). Also, the growth in the assay on A549/ATCC NSCLC was 52.3%; in the assay with 786-0 renal it was 35.4%; in the assay on COLO 205 colon, 44.6%; with DU-145 prostate, 17.8%; with MALME-3M melanoma it was 54.7%; with MDA-MB-231 breast it was 57.1%. The growth in the assay with SF-268 CNS was 42.2%; in the assay on SF-295 CNS, 29.3%; in the assay with SF-539 CNS, 0.132% (active); in the assay on UACC-257 melanoma, 55.9%; with M14 melanoma it was 21.1%; in the assay on HCT-15 colon, 23.6%.
Consider `COc1ccc(/C=C/C(=O)c2ccc(Nc3nc(NCCO)nc(Nc4ccc(Cl)cc4)n3)cc2)cc1`, for which the growth in the assay with NCI-H23 lung was 89.6%; in the assay with NCI-H322M lung, 93.6%; in the assay on HOP-62 NSCLC, 87.8%; in the assay with NCI-H460 lung, 61.7%; in the assay on HOP-92 NSCLC, 86.7%; in the assay on NCI-H522 lung it was 71.6%. Further, the growth in the assay on A549/ATCC NSCLC is 50.2%; in the assay with 786-0 renal it was 63.9%; with DU-145 prostate it was 71.4%; in the assay on K-562 leukemia, 62.3%; in the assay on MALME-3M melanoma, 97.2%; with MDA-MB-231 breast, 70%. For the same molecule, the growth is 66.3% in the assay with RXF 393 renal; 65.7% with SF-268 CNS; 93.6% in the assay on SF-295 CNS; 74.9% in the assay with SF-539 CNS; 100% in the assay with UACC-257 melanoma; 67.9% in the assay with M14 melanoma. For the same molecule, the growth with HCT-15 colon is 38.2%.
Take `COc1cc(/C=C/C(=O)N2c3ccccc3CC2C)c(OC)c2c1OCO2` (stereo not drawn): the growth was 90.8% with NCI-H23 lung; 101% in the assay on NCI-H322M lung; 119% with HOP-62 NSCLC; 98.2% with NCI-H460 lung; 97.4% in the assay on HOP-92 NSCLC; 81.5% with NCI-H522 lung. Besides, the growth is 89.1% in the assay on A549/ATCC NSCLC; 94.9% with 786-0 renal; 125% with COLO 205 colon; 94.5% with DU-145 prostate; 101% with MALME-3M melanoma; 92.2% with MDA-MB-231 breast. The growth is 97% in the assay on SF-268 CNS; 83.6% in the assay on SF-295 CNS; 98.3% in the assay with SF-539 CNS; 100% in the assay with UACC-257 melanoma; 90.7% with M14 melanoma; 69.8% in the assay on HCT-15 colon.
In the case of `CC(C)CCOc1ccc(-c2n[nH]c(C(F)(F)F)c2-c2cncc(C#N)c2)c(O)c1`, the growth in the assay on NCI-H23 lung was -0.157% (active); with NCI-H322M lung, 12.4%; with HOP-62 NSCLC it was 5.79% (active); in the assay with NCI-H460 lung, 3.48% (active); in the assay on HOP-92 NSCLC, -27.9% (active); in the assay on NCI-H522 lung, -6.89% (active). The growth is 10.4% with A549/ATCC NSCLC; 17.1% in the assay on 786-0 renal; 49% in the assay with COLO 205 colon; 18% with DU-145 prostate; -0.801% (active) in the assay on MALME-3M melanoma; 1.43% (active) with MDA-MB-231 breast. Also, the growth in the assay with SF-268 CNS is 21.9%; in the assay with SF-295 CNS, 0.826% (active); with SF-539 CNS it was 25.2%; in the assay on UACC-257 melanoma, -14% (active); in the assay with M14 melanoma, 22.5%; in the assay with HCT-15 colon, 12%.
`O=C1C(=O)c2c(ccc3ccccc23)-c2ccccc21`: the growth in the assay with NCI-H23 lung is -48.4% (active); in the assay with NCI-H322M lung, 50.5%; in the assay with HOP-62 NSCLC, 9.44% (active); in the assay with NCI-H460 lung, 3.58% (active); in the assay with HOP-92 NSCLC it was -20.6% (active); with NCI-H522 lung, -77.4% (active). The growth is 24.1% in the assay with A549/ATCC NSCLC; -6.68% (active) in the assay on 786-0 renal; 52% in the assay with COLO 205 colon; 8.29% (active) in the assay on K-562 leukemia; -83.8% (active) in the assay on MALME-3M melanoma; -7.61% (active) in the assay with MDA-MB-231 breast. The growth in the assay on RXF 393 renal was 22%; with SF-268 CNS, 1.97% (active); in the assay with SF-295 CNS it was 109%; with SF-539 CNS it was -53.5% (active); with UACC-257 melanoma it was -37.4% (active); in the assay with M14 melanoma, -44.6% (active). In the assay on HCT-15 colon, the growth is -27.6% (active).
With `O=C1c2ccc3c4c(ccc(c24)C(=O)N1CCCCO)C(=O)N(CCCCO)C3=O`, the growth is 80.5% with NCI-H23 lung; 90.9% in the assay with NCI-H322M lung; 83.9% in the assay on HOP-62 NSCLC; 89.6% in the assay on NCI-H460 lung; 16% in the assay with HOP-92 NSCLC; -13.4% (active) in the assay on NCI-H522 lung. The growth is 45.6% in the assay on A549/ATCC NSCLC; 67.8% in the assay on 786-0 renal; 5.81% (active) in the assay with COLO 205 colon; 4.34% (active) in the assay with K-562 leukemia; -7.29% (active) with MALME-3M melanoma; 64.6% in the assay with MDA-MB-231 breast. The growth was 15.1% in the assay on RXF 393 renal; 81.3% with SF-268 CNS; 46.8% in the assay on SF-295 CNS; 68.3% with SF-539 CNS; -61% (active) with UACC-257 melanoma; 23.2% in the assay with M14 melanoma. For the same molecule, the growth in the assay on HCT-15 colon is 48.5%.
`Cc1sc2ncn(CC(=O)Nc3ccc(S(N)(=O)=O)cc3)c(=O)c2c1C`: the growth was 102% in the assay on NCI-H23 lung; 96.8% in the assay on NCI-H322M lung; 101% in the assay with HOP-62 NSCLC; 105% with NCI-H460 lung; 102% in the assay on HOP-92 NSCLC; 92.5% in the assay on NCI-H522 lung. In addition, the growth in the assay on A549/ATCC NSCLC is 98%; with 786-0 renal, 101%; with DU-145 prostate, 112%; with K-562 leukemia it was 103%; with MALME-3M melanoma, 102%; in the assay on MDA-MB-231 breast, 102%. Also, the growth in the assay on RXF 393 renal was 114%; with SF-268 CNS, 97.9%; in the assay on SF-295 CNS, 104%; in the assay on SF-539 CNS it was 96%; in the assay with UACC-257 melanoma it was 97.7%; in the assay with M14 melanoma, 114%. Further, the growth in the assay with HCT-15 colon is 102%.
Take `COc1ccc(-c2cn[nH]c2-c2ccc(OC)c(O)c2)cc1`: the growth with NCI-H23 lung is 92.8%; in the assay with NCI-H322M lung, 98.6%; with HOP-62 NSCLC, 66.4%; with NCI-H460 lung, 76.6%; with HOP-92 NSCLC, 61.5%; in the assay on NCI-H522 lung, 45.6%. The growth in the assay with A549/ATCC NSCLC is 76%; in the assay with 786-0 renal, 92.5%; in the assay on COLO 205 colon, 116%; in the assay with DU-145 prostate, 96.9%; with MALME-3M melanoma, 98.6%; in the assay with MDA-MB-231 breast, 68.4%. The growth in the assay with SF-268 CNS is 77.9%; with SF-295 CNS it was 81.7%; with SF-539 CNS, 76.9%; with UACC-257 melanoma, 92.3%; in the assay on M14 melanoma, 64.2%; in the assay with HCT-15 colon it was 50%.
